According to PubChem BioAssay (NCI):
Compounds without any hit were thinned out: in the full panel of roughly 83,000, 20% have a hit.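 Results are percent growth after 48 hours of single-concentration exposure. 100 means growth as in untreated cells, lower positive values show inhibition; negative values down to -100 show cell death.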 A number with no mark means an inactive call. Calls of active or inactive are those of the source. How the source made its calls: active means growth percent below 10; inactive means the rest.

Legend:
Assay in all cases: NCI-60 one-dose screen, 48 h (100 = growth as untreated, 0 = no growth, -100 = all killed)
Details in all cases: 10 µM unless noted
SR leukemia = tested on: SR leukemia
OVCAR-8 ovarian = tested on: OVCAR-8 ovarian
OVCAR-5 ovarian = tested on: OVCAR-5 ovarian
OVCAR-4 ovarian = tested on: OVCAR-4 ovarian
SK-OV-3 ovarian = tested on: SK-OV-3 ovarian
IGROV1 ovarian = tested on: IGROV1 ovarian
OVCAR-3 ovarian = tested on: OVCAR-3 ovarian
HS 578T breast = tested on: HS 578T breast
T-47D breast = tested on: T-47D breast
MDA-MB-435 melanoma = tested on: MDA-MB-435 melanoma
SW-620 colon = tested on: SW-620 colon
MCF7 breast = tested on: MCF7 breast
HCT-116 colon = tested on: HCT-116 colon
HCC-2998 colon = tested on: HCC-2998 colon
KM12 colon = tested on: KM12 colon
NCI/ADR-RES ovarian = tested on: NCI/ADR-RES ovarian
BT-549 breast = tested on: BT-549 breast

SMILES | growth (SR leukemia) | growth (OVCAR-8 ovarian) | growth (OVCAR-5 ovarian) | growth (OVCAR-4 ovarian) | growth (SK-OV-3 ovarian) | growth (IGROV1 ovarian) | growth (OVCAR-3 ovarian) | growth (HS 578T breast) | growth (T-47D breast) | growth (MDA-MB-435 melanoma) | growth (SW-620 colon) | growth (MCF7 breast) | growth (HCT-116 colon) | growth (HCC-2998 colon) | growth (KM12 colon) | growth (NCI/ADR-RES ovarian) | growth (BT-549 breast)
Cc1ccccc1C(=O)NN | 86.2% | 109% | 121% | 117% | 98.8% | 85.8% | 126% | 106% | 102% | 111% | 113% | 102% | 108% | 95.4% | 112% | – | –
COc1c(N2CC3CCCN(C(C)=O)C3C2)c(F)cc2c(=O)c(C(=O)N[C@H]3C(O)[C@@H](O)C(CO)O[C@H]3O)cn(C3CC3)c12 (stereo partly drawn) | 108% | 107% | 104% | 110% | 115% | 114% | – | 105% | 99.9% | 105% | 105% | 101% | – | 115% | 102% | 110% | 115%
COc1cccc(-c2nc(-c3ccc(NC(=O)C(C)C)cc3)[nH]c2-c2ccnc(Br)c2)c1 | -14.5% (active) | 38.1% | 70.2% | 33.3% | 46.4% | 52.1% | – | -13.2% (active) | 0.829% (active) | – | 42.2% | 12.3% | 34% | 45.7% | 36.4% | 46.7% | 56.9%
CCOC(=O)NCCc1ccccc1 | 74% | 108% | 112% | 121% | 106% | 85.3% | 116% | 105% | 106% | 108% | 99.2% | 99.1% | 108% | 90.3% | 108% | – | 108%
CCCCCCn1c(-c2ccc(C(=O)O/N=C(\N)c3ccc4c(c3)OCO4)cc2)nc(-c2ccccc2)c1-c1ccccc1 | -26.3% (active) | 17.7% | 43.2% | 39.6% | 98.7% | -68.5% (active) | 32.4% | 4.78% (active) | -11.9% (active) | – | 37.8% | 7.05% (active) | 2.68% (active) | 44% | 31.8% | -52.8% (active) | –
O=C1/C(=C/c2ccccc2[N+](=O)[O-])Oc2ccc(O)c(O)c21 | 36.1% | 25.5% | 48.8% | 47.9% | 93.1% | 48.5% | 35.1% | 21.1% | 39.8% | – | 28.5% | 21.2% | 21.6% | 57.9% | 37.5% | – | 52.9%
COc1cc(OCc2cccc(-c3ccc(C(O)c4nccs4)cc3)c2C)cc(OC)c1CNCCNC(C)=O (stereo not drawn) | 85.9% | 96.1% | 98.5% | 91.8% | 113% | 103% | – | 105% | 90.8% | 98.5% | 97.8% | 89.9% | 94% | 124% | 101% | 101% | 102%
CCOC(=O)c1[nH]c(C)c(C(=O)OCc2ccccc2C#N)c1C | 45.7% | 70.5% | 105% | 85.8% | 88.3% | 44.6% | 62.5% | 49.1% | 103% | 9.9% (active) | 41.4% | 30.5% | 40.9% | 64.3% | 42.8% | – | 50.5%
Cc1nn(-c2ccccc2)c(-n2ccnc2)c1/C=N/Nc1nc(-c2ccc(F)cc2)cs1 | 49% | 76.1% | 105% | 56% | 81.4% | 87.4% | 84.8% | 82.9% | 31.1% | 85.2% | 88.4% | 72.3% | 67.8% | – | 90.4% | – | 75.3%
COc1ccc(S(=O)(=O)n2c3ccccc3n3ncc(-c4nnc(C)o4)c23)cc1 | 24.7% | 45% | 30.6% | 81.6% | 54.4% | 34.4% | 0.366% (active) | 27% | 41.8% | -21.9% (active) | 27% | 18.9% | – | 17.1% | 29.8% | -25.1% (active) | –
